From the supplement of paper PMC5499739 come the findings set out here.

Over roughly 16,000 sequences, “Z-score” has its median near -0.37; the highest 2% begin near 3.1. For the sample, the highest values were picked, then their nearest neighbours and some sequences at random.

In the test the test system is RBM10 RRM1-ZnF-RRM2 (GST-tagged construct). Put plainly: RNAcompete 7-mer binding Z-score; higher = stronger binding preference. A digest of the protocol:
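In 1 ml Hepes pH 7.8 buffer with KCl, NaCl, glycerol, DTT, BSA and glutathione Sepharose beads, GST-tagged RBM10 constructs (20 pmol) were incubated for 30 min at 4°C with 1.5 nmol of a designed pool of 241 399 RNAs up to 41 nt. Four 2-min washes at 4°C followed, and bound RNA was detected by microarray hybridisation. Heptamer motif enrichment was expressed as a one-sided Z-score across probes containing each motif.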
With CGUAGAG, the “RNAcompete 7-mer binding Z-score” value worked out at 0.636.
The value for CUGGUGG was 1.22; that for AGGCCUG was -0.632; that for CAGGGGA was 2.8.
Under UGAUCCA stands -0.515; under GCGCUGU, -0.191.
Under UCAAUGG stands 1.28.
On to GUGUUCA, for which the “RNAcompete 7-mer binding Z-score” value came to -0.442.
Under UGGCUAU stands -0.00148; under UAGCGGA, 1.01.
With AACUUUA, the “RNAcompete 7-mer binding Z-score” value was -0.679.
The value for GAGCGGG was 3.33; that for ACGGGUA was 2.22; that for AGAGGGC was 1.02.
Consider AAGGUAG, for which the “RNAcompete 7-mer binding Z-score” value turned out to be 3.82.
Consider UCAGCGU, for which the “RNAcompete 7-mer binding Z-score” value was -0.26.
With ACUUUCU, the “RNAcompete 7-mer binding Z-score” value is -0.959.
The value for CAUAGGA was 0.756.
In the case of CCACUCG, the “RNAcompete 7-mer binding Z-score” value was determined as -0.73.
Consider CCGUCGC, for which the “RNAcompete 7-mer binding Z-score” value is -0.752.
The value for UGAAGCG was 0.581; that for AAAAAGG was 2.19; that for GCGGUAU was 0.574.
Under UACACAU stands -0.5; under UAUUCAA, -0.606.
For UGGGUUA, the “RNAcompete 7-mer binding Z-score” value was found to be 2.83.
The value for UGUAAAG was 0.257; that for UAGUGAC was 0.21; that for GUGGUGC was 1.68.
Under CGUAAGG stands 0.844; under GGGGUUU, 2.36; under GUGUAAG, 1.28.
As to CGAAGCC, the “RNAcompete 7-mer binding Z-score” value turned out to be -0.449.
With GGCGGCA, the “RNAcompete 7-mer binding Z-score” value worked out at 1.12.
Under UCUUGCG stands -0.664; under UUUCGAU, -0.664; under AGGAAGG, 4.46.
The value for ACGAAUA was -0.238; that for UGGGGAU was 3.05; that for GGUGGUG was 3.25.
Regarding CUUCCUU, the “RNAcompete 7-mer binding Z-score” value came out at -0.759.
Regarding GGGUAUG, the “RNAcompete 7-mer binding Z-score” value worked out at 3.69.
The value for UUACAUU was -0.686; that for GUCCGCA was -0.672.
Under GUGCUAG stands 0.268; under GGAGUCA, 1.05; under GGAAAAA, 1.95.
The value for GGGCCCA was -0.151.
Regarding GCGGGGG, the “RNAcompete 7-mer binding Z-score” value amounted to 3.51.
In the case of CAAGGGG, the “RNAcompete 7-mer binding Z-score” value was determined as 3.03.
The value for AGGAUAG was 2.21.
The value for AGUAAGG was 3.47.
The value for UGGAUGA was 1.82; that for GCUCGAC was -0.53; that for AGGUAAA was 2.1.
In the case of UAAGCAU, the “RNAcompete 7-mer binding Z-score” value was -0.555.
Under GGUGUGG stands 3.86; under AUAAGGG, 3.85; under CGCGUGG, 1.41.
Regarding CUGGGUG, the “RNAcompete 7-mer binding Z-score” value is 1.82.
In the case of AAGGACA, the “RNAcompete 7-mer binding Z-score” value was found to be 3.12.
Under GGACGGG stands 4.18; under GAUCGGA, 0.785.
Turning to AGAGGCA, the “RNAcompete 7-mer binding Z-score” value was 0.421.
Under UGAAGGA stands 2.95; under CAGGUGA, 1.54.
Take UACUCUC: the “RNAcompete 7-mer binding Z-score” value was -0.734.
For the sequence CCGAUCU, the “RNAcompete 7-mer binding Z-score” value was determined as -0.938.
The value for ACUGCCC was -0.439; that for UCGGGUC was 0.512; that for GAGAUGG was 4.
In the case of UGGGAAA, the “RNAcompete 7-mer binding Z-score” value amounted to 2.49.
On to GGUGGGG, for which the “RNAcompete 7-mer binding Z-score” value is 4.34.
The value for ACAGGAG was 2.7; that for GAGAUGU was 0.392; that for AGGGUUC was 0.996.
The value for GGCGAGC was 1.87; that for AAAGCUC was -0.53.
On to CUGAAGG, for which the “RNAcompete 7-mer binding Z-score” value was found to be 0.902.
For GGGUGGU, the “RNAcompete 7-mer binding Z-score” value was 4.19.
The value for GAAGGAA was 4.54; that for GAGGUGA was 2.6; that for CACGUUA was -0.406.
Under CUUUCGC stands -0.967; under UCGCGCA, -0.595; under AUGAGGU, 1.83.
Under UAGGGGU stands 3.84; under ACGGCGG, 1.11; under GUGGGCG, 3.37.
On to GUAGGGA, for which the “RNAcompete 7-mer binding Z-score” value amounted to 4.26.
As for CAUGGAA, the “RNAcompete 7-mer binding Z-score” value was 1.36.
Under UAGGCUA stands 0.392.
In the case of UCUAGCA, the “RNAcompete 7-mer binding Z-score” value came out at -0.712.
Under GUGGGUU stands 2.54; under CGAAUAA, -0.224.
Turning to GAGGGCA, the “RNAcompete 7-mer binding Z-score” value amounted to 1.99.
UACCUGC: the “RNAcompete 7-mer binding Z-score” value stood at -0.887.
The value for AUGUGGG was 3.6.
As for AGGGACG, the “RNAcompete 7-mer binding Z-score” value was 2.37.
The value for UGGAGGA was 2.95; that for CGCCGAA was -0.646.
In the case of UGCGGGA, the “RNAcompete 7-mer binding Z-score” value was 1.7.
Consider AGCGCGC, for which the “RNAcompete 7-mer binding Z-score” value is -0.282.
Under GAUCGUU stands -0.464; under CAAGGAG, 2.31.
The value for UCCCCCU was -0.566.
Under AUUCGGA stands 0.243.
Take GGGAUGA: the “RNAcompete 7-mer binding Z-score” value was found to be 3.59.
Under GAGGGGA stands 3.29.
Under GUAAGUC stands -0.0743; under CGUCUUU, -0.613.
For the sequence CGAAGGG, the “RNAcompete 7-mer binding Z-score” value is 2.68.
Under GGGACCA stands 1.9.
On to UGAGCCC, for which the “RNAcompete 7-mer binding Z-score” value is -0.435.
As for UGAAAGG, the “RNAcompete 7-mer binding Z-score” value amounted to 2.76.
Under UAAGCCA stands -0.712; under UGCGGUC, -0.00512; under CCGUUAA, -0.77.
With CCUACAG, the “RNAcompete 7-mer binding Z-score” value was -0.752.
Take UUGUGUG: the “RNAcompete 7-mer binding Z-score” value was 0.0604.
Under UAGAAGG stands 3.2; under AUUCGAG, -0.114; under UGCCACU, -0.741.
For the sequence GAUACUG, the “RNAcompete 7-mer binding Z-score” value was -0.118.
The value for UAAGUCA was -0.0816; that for GAGCGGA was 3.55; that for UGUAGGA was 1.9.
Under GCGUGGA stands 2.22.
